Source: PubChem BioAssay (NCI)
Several values for one entry are separate records, joined by “and”; a condition that tells them apart may be missing. Equal values may be shown once. Compounds without any hit were thinned out: in the full panel of roughly 83,000, 20% have a hit.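 Note: values are percent growth. 100 is the growth of untreated cells, values between 100 and 0 indicate rising inhibition; between -100 and 0 indicates cell death.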 Activity calls are given as the source filed them. The calls were made as follows: active = growth percent below 10; inactive = the rest.

Legend:
Test in all cases: NCI-60 one-dose screen, 48 h (100 = growth as untreated, 0 = no growth, -100 = all killed)
Details in all cases: 10 µM unless noted
SK-MEL-2 melanoma = tested on: SK-MEL-2 melanoma
EKVX NSCLC = tested on: EKVX NSCLC
SN12C renal = tested on: SN12C renal
UO-31 renal = tested on: UO-31 renal
TK-10 renal = tested on: TK-10 renal
ACHN renal = tested on: ACHN renal
CAKI-1 renal = tested on: CAKI-1 renal
A498 renal = tested on: A498 renal
CCRF-CEM leukemia = tested on: CCRF-CEM leukemia
MOLT-4 leukemia = tested on: MOLT-4 leukemia

Measured: growth

Cn1cc(-c2cc(N)n3nc(-c4c[nH]c5ccccc45)cc3n2)c2cc(Br)ccc21
active: SK-MEL-2 melanoma -65.4% | EKVX NSCLC -86.5% | SN12C renal -78.8% | UO-31 renal -82.3% | TK-10 renal -94.6% | ACHN renal -87.7% | CAKI-1 renal -87.3% | A498 renal -92.5% | CCRF-CEM leukemia -22.9% | MOLT-4 leukemia 7.68%

COc1ccc2[nH]c(=O)c(CSc3ccccc3Nc3nccc(-c4ccc5c(c4)OCO5)n3)cc2c1
inactive: SK-MEL-2 melanoma 95.6% | EKVX NSCLC 88% | SN12C renal 89.4% | UO-31 renal 75.8% | TK-10 renal 99.7% | ACHN renal 90.4% | CAKI-1 renal 68.5% | A498 renal 107% | CCRF-CEM leukemia 69.8% | MOLT-4 leukemia 50.1%

Cc1nc2sccn2c1-c1nnc(SCC(C)C)o1
inactive: SK-MEL-2 melanoma 92.1% | EKVX NSCLC 74.5% | SN12C renal 88.4% | UO-31 renal 67.7% | TK-10 renal 127% | ACHN renal 87.8% | CAKI-1 renal 76.7% | A498 renal 98.5% | CCRF-CEM leukemia 51.6% | MOLT-4 leukemia 84.1%

Nc1cccc(-n2c(COc3ccc(I)cc3)nc3ccccc32)c1
inactive: SK-MEL-2 melanoma 82.5% and 105% | EKVX NSCLC 70.4% and 102% | SN12C renal 90.2% and 103% | UO-31 renal 43.6% and 81.3% | TK-10 renal 112% and 98.6% | ACHN renal 81.9% and 103% | CAKI-1 renal 56.8% and 97.2% | A498 renal 112% and 132% | CCRF-CEM leukemia 82.8% and 99.3% | MOLT-4 leukemia 71.5% and 99.8%

COc1ccc2[nH]c(=O)c(CSc3ccccc3Nc3nccc(-c4ccc(C(F)(F)F)cc4)n3)cc2c1
inactive: SK-MEL-2 melanoma 41.9% | EKVX NSCLC 54.3% | UO-31 renal 26.9% | TK-10 renal 97.1% | A498 renal 39.9%
active: SN12C renal -30.8% | ACHN renal -29.4% | CAKI-1 renal -6.85% | CCRF-CEM leukemia 7.12% | MOLT-4 leukemia -8.19%

N#Cc1c(-c2ccc(F)cc2)nc(SCc2ccc(F)cc2)nc1N1CCNCC1
active: SK-MEL-2 melanoma -73% | EKVX NSCLC 1.29% | SN12C renal -58.6% | UO-31 renal 8.26% | TK-10 renal -25% | ACHN renal -79% | CAKI-1 renal -80.1% | CCRF-CEM leukemia 4.49% | MOLT-4 leukemia 7.79%
inactive: A498 renal 96.5%

COc1ccc(/C=C/c2nc3ccccc3c(=O)n2CC(=O)Nc2ccccc2)cc1
inactive: SK-MEL-2 melanoma 81.2% | EKVX NSCLC 63.1% | CAKI-1 renal 35.1% | CCRF-CEM leukemia 88.3% | MOLT-4 leukemia 86.7%
active: SN12C renal 8.23% | UO-31 renal -33% | TK-10 renal -9.9% | ACHN renal -60% | A498 renal -43%

CN(C)c1nc(NCCNS(=O)(=O)c2ccc(C3=Nc4c(N)nc(N)nc4NC(c4ccc(Cl)cc4)C3)cc2)nc(N2CCOCC2)n1 (stereo not given)
inactive: SK-MEL-2 melanoma 98.5% | EKVX NSCLC 37.6% | SN12C renal 37% | UO-31 renal 59.9% | TK-10 renal 86.8% | ACHN renal 69.2% | CAKI-1 renal 41.7% | A498 renal 108% | CCRF-CEM leukemia 17.3% | MOLT-4 leukemia 13.9%

CC[C@]12C=CCN3CC[C@@]4(c5ccc(OC)cc5N(C)[C@H]4[C@@](O)(C(=O)OC)[C@@H]1OC(=O)CCC[P+](c1ccc(OC)cc1)(c1ccc(OC)cc1)c1ccc(OC)cc1)[C@@H]32
active: SK-MEL-2 melanoma -90.6% | EKVX NSCLC -85% | SN12C renal -93.4% | UO-31 renal -56.8% | TK-10 renal -90.7% | ACHN renal -95.8% | CAKI-1 renal -93.4% | A498 renal -83.2% | CCRF-CEM leukemia -71.2% | MOLT-4 leukemia -36.7%

COc1cc(/C=N/NC(=O)c2ccc(OCc3nc4ccc(C)cc4[nH]3)cc2)cc(OC)c1OC
inactive: SK-MEL-2 melanoma 68.1% | EKVX NSCLC 72.4% | SN12C renal 56.4% | UO-31 renal 66.2% | TK-10 renal 83.2% | ACHN renal 69.6% | CAKI-1 renal 50.5% | A498 renal 116%
active: CCRF-CEM leukemia 7.65% | MOLT-4 leukemia 4.5%

O=C(c1ccc(Cl)cc1)C1[C@H](c2ccccc2Cl)[C@@H](c2ccccc2)NC12C(=O)Nc1ccccc12 (stereo not given in full)
active: SK-MEL-2 melanoma -85.3% | EKVX NSCLC 1.03% | SN12C renal -89.1% | UO-31 renal 3.34% | ACHN renal 1.1% | CAKI-1 renal 3.65% | A498 renal -29% | CCRF-CEM leukemia 4.66% | MOLT-4 leukemia -32.1%
inactive: TK-10 renal 12.1%

CCCCN1C(=O)/C(=C\C(=O)c2cc3ccccc3oc2=O)c2ccccc21
active: ACHN renal 0.901% | MOLT-4 leukemia 3.77%
inactive: SK-MEL-2 melanoma 79.8% | EKVX NSCLC 84.5% | SN12C renal 56.2% | UO-31 renal 32.1% | TK-10 renal 57.7% | CAKI-1 renal 70.8% | A498 renal 161% | CCRF-CEM leukemia 25.5%

CC(Nc1ncnc2ccc(-c3ccc4oc(N)nc4c3)cc12)c1ccccc1 (stereo not given)
active: EKVX NSCLC 5.01% | SN12C renal -17.7% | UO-31 renal -76.4% | TK-10 renal -41.4% | ACHN renal -64.2% | CAKI-1 renal -40.6% | CCRF-CEM leukemia 2.38% | MOLT-4 leukemia -39.9%
inactive: SK-MEL-2 melanoma 34.6% | A498 renal 49.8%

O=C1Nc2cc(-c3ccc(NS(=O)(=O)c4ccc(F)c(Cl)c4)cc3)ccc2/C1=C/c1ccc[nH]1
inactive: SK-MEL-2 melanoma 55.8% | SN12C renal 55.3% | UO-31 renal 35.6% | TK-10 renal 54.5% | CAKI-1 renal 33% | A498 renal 52.1% | CCRF-CEM leukemia 39.7% | MOLT-4 leukemia 11.7%
active: EKVX NSCLC 1.79% | ACHN renal 6.04%

COc1ccc(C2=Nc3c(N)nc(N)nc3NC(c3ccc(Oc4nc(Nc5ccc(F)cc5)nc(N(C)C)n4)c(OC)c3)C2)cc1 (stereo not given)
inactive: SK-MEL-2 melanoma 92.4% | EKVX NSCLC 67.2% | SN12C renal 90.2% | UO-31 renal 52.5% | TK-10 renal 86.4% | ACHN renal 99% | CAKI-1 renal 58% | A498 renal 68.9% | CCRF-CEM leukemia 50.1% | MOLT-4 leukemia 18.4%

CCCCNC(=S)Nc1ccc(OCc2nc3ccc(Cl)cc3[nH]2)cc1
inactive: EKVX NSCLC 28.9% | SN12C renal 19.2% | TK-10 renal 36.6% | CAKI-1 renal 21.6% | A498 renal 90%
active: SK-MEL-2 melanoma 7.47% | UO-31 renal 5.99% | ACHN renal 5.02% | CCRF-CEM leukemia 7.96% | MOLT-4 leukemia 9.85%

O=C(Nc1ccc(S(=O)(=O)N2CCCCC2)cc1)C(Cl)Cl
inactive: SK-MEL-2 melanoma 104% | EKVX NSCLC 95.4% | SN12C renal 112% | UO-31 renal 97% | TK-10 renal 103% | ACHN renal 109% | CAKI-1 renal 97.9% | A498 renal 111% | CCRF-CEM leukemia 127% | MOLT-4 leukemia 117%

CCCCCCCCCCCCCCCCCC(=O)Nc1ccc(OC)cc1
inactive: SK-MEL-2 melanoma 102% | EKVX NSCLC 94.7% | SN12C renal 99.7% | UO-31 renal 88.8% | TK-10 renal 99.8% | ACHN renal 105% | CAKI-1 renal 98% | A498 renal 105% | CCRF-CEM leukemia 86.4% | MOLT-4 leukemia 102%

COC(=O)c1cc(C(=O)C(F)(F)F)n2c3ccccc3c3ccccc3c12
inactive: SK-MEL-2 melanoma 97.6% | EKVX NSCLC 78.3% | SN12C renal 53.1% | UO-31 renal 39% | TK-10 renal 73.7% | ACHN renal 18.2% | CAKI-1 renal 43.1% | A498 renal 120% | CCRF-CEM leukemia 97.6% | MOLT-4 leukemia 97.4%

CC1=C(C(=O)Nc2ccccc2)C(c2cccc(Cl)c2Cl)n2c(nc3ccccc32)N1 (stereo not given)
inactive: SK-MEL-2 melanoma 75.2% | EKVX NSCLC 46.3% | SN12C renal 53.4% | UO-31 renal 33.7% | TK-10 renal 57.8% | ACHN renal 42.5% | CAKI-1 renal 36.4% | A498 renal 35% | CCRF-CEM leukemia 29.8%
active: MOLT-4 leukemia 7.7%

COc1ccc(NC(=O)N/N=C/c2c[nH]c3ccccc23)cc1
inactive: EKVX NSCLC 43.1% | SN12C renal 34.4% | UO-31 renal 40.3% | TK-10 renal 74.4% | ACHN renal 51.1% | CAKI-1 renal 44% | A498 renal 85.5% | CCRF-CEM leukemia 21% | MOLT-4 leukemia 20.5%
active: SK-MEL-2 melanoma -10.7%

Cc1nn(-c2ccccc2)c2ncn(CC(=O)N/N=C/c3ccccc3O)c(=O)c12
active: MOLT-4 leukemia 9.42%
inactive: SK-MEL-2 melanoma 55% | EKVX NSCLC 13.3% | SN12C renal 47.4% | UO-31 renal 22.6% | TK-10 renal 63.4% | ACHN renal 21.4% | CAKI-1 renal 39.1% | A498 renal 87.2% | CCRF-CEM leukemia 23.9%

COc1cc(C2CC(c3ccc(C(F)(F)F)cc3)=Nc3c(N)nc(N)nc3N2)ccc1Oc1nc(Nc2ccc(F)cc2)nc(N(C)C)n1 (stereo not given)
active: MOLT-4 leukemia 4.31%
inactive: SK-MEL-2 melanoma 59.9% | EKVX NSCLC 44.1% | SN12C renal 50.7% | UO-31 renal 41.6% | TK-10 renal 65.4% | ACHN renal 48.3% | CAKI-1 renal 40.9% | A498 renal 65.6% | CCRF-CEM leukemia 69.4%

Cn1cc(-c2cc(N)n3nc(-c4c[nH]c5ccc(Cl)cc45)cc3n2)c2cccnc21
active: EKVX NSCLC -71.9% | SN12C renal -80% | UO-31 renal -77.5% | TK-10 renal -85.9% | ACHN renal -98.8% | CAKI-1 renal -62.3% | A498 renal -79.7% | CCRF-CEM leukemia -34.8% | MOLT-4 leukemia -37.8%
inactive: SK-MEL-2 melanoma 81%

COc1ccc(CCC2NCCc3c(Br)c4c(c(OC)c32)OCO4)cc1 (stereo not given)
inactive: EKVX NSCLC 24.4% | SN12C renal 13.2% | UO-31 renal 21.1% | TK-10 renal 44% | ACHN renal 15.5% | CAKI-1 renal 16.5% | A498 renal 79% | CCRF-CEM leukemia 19.6%
active: SK-MEL-2 melanoma -16.9% | MOLT-4 leukemia 9.59%

Cc1ccc(C2CC(c3ccc(S(=O)(=O)NCCNc4nc(N(C)C)nc(N5CCOCC5)n4)cc3)=Nc3c(N)nc(N)nc3N2)cc1 (stereo not given)
active: MOLT-4 leukemia 3.09%
inactive: SK-MEL-2 melanoma 86.2% | EKVX NSCLC 38.4% | SN12C renal 51.5% | UO-31 renal 36.9% | TK-10 renal 96.4% | ACHN renal 68.2% | CAKI-1 renal 43.4% | A498 renal 105% | CCRF-CEM leukemia 17.3%
